CYP2C9 inhib – inhibitors of human CYP2C9 | P11712 | CYP2C9 Supersomes, luciferin-H conversion, luminescence | inhibition, % at 5 µM | 96,000 tested, 20% active;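 active = blocking of liver enzyme CYP2C9 beyond about 50% at 5 µM, limit read from the data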
CYP2C9 act – increases human cytochrome P450 2C9 activity | P11712 | recombinant CYP2C9, luciferin-H conversion, luminescence; stronger effect = higher value; factor 1 = untreated enzyme, 0 = blocked | activation factor at 5 µM | 96,000 tested, 1.4% active | AID 1024;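 active = activation factor of 2 or more for CYP2C9 at a 5 µM dose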;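 note: 0 = sulfaphenazole-blocked wells and 1 = vehicle-only wells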
CYP2C19 act – increases human CYP2C19 enzyme activity; recombinant CYP2C19, luciferin-H EGE luminescence; stronger effect = higher value; 0 = fully inhibited enzyme, 1 = untreated enzyme; AID 1025; 96,000 tested, under 10 active; P33261; activation factor at 5 µM;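 active = activation factor of at least 2 at 5 µM in the primary screen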;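 note: 0 = wells with 2.5 mM tranylcypromine and 1 = vehicle-only wells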
CYP2C19 inhib – inhibitors of human CYP2C19 | inhibition, % at 5 µM | P33261 | 96,000 tested, 21% active | CYP2C19 Supersomes, luciferin-H EGE luminescence, 30 min;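 active = CYP2C19 inhibition above a set limit at 5 µM in the primary screen, cut at about 50% in these data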;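 note: plate controls were negative control wells for no effect and 2.5 mM tranylcypromine positive control for full effect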
EphB4 antag – EphB4-ephrin-B2 interaction antagonism; P54760; EphB4 LBD / TNYL-RAW-Alexa532 peptide, fluorescence polarization; 97,000 tested, 0.15% active; inhibition, % at 7 µM;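 active = inhibition above the screen-wide mean inhibition plus 3 SD, cut at about 15% in these data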;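 note: 0% = DMSO wells and 100% = excess unlabeled TNYL-RAW peptide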
Numbers without * were called inactive; . = not tested or not shown. This is a sample that favours compounds with a hit; in the whole collection about 27% have one here.

SMILES | CYP2C9 inhib | CYP2C9 act | CYP2C19 act | CYP2C19 inhib | EphB4 antag
Cc1cc(NC(=O)CCSc2nc(-c3ccco3)cc(C(F)(F)F)n2)n(-c2ccccc2)n1 | . | . | . | . | 2
CCOC(=O)C1CCN(C(=O)c2ccco2)CC1 | 24 | 0.8 | 0.4 | 63* | 3
Cn1nc(C(=O)NC2=NCCS2)ccc1=O | -24 | 1.2 | 1.2 | -18 | 0
COc1ccc(OCc2nnc3n2N=C(c2ccc(C)cc2)CS3)cc1 | 32 | 0.7 | 0.7 | 30 | 1
CCCCC1(Cc2cccc([N+](=O)[O-])c2)C(=O)N(c2ccccc2)N(c2ccccc2)C1=O | 80* | 0.2 | 0.2 | 80* | 5
O=S(=O)(NCCc1ccccc1)c1cccc(S(=O)(=O)N2CCOCC2)c1 | 61* | 0.4 | 0.1 | 89* | 2
COC(=O)C1=C(C(=O)OC)C2(OC1c1cccc(F)c1)C(=O)c1ccccc1C2=O (stereo not given) | 29 | 0.7 | 0.8 | 20 | 1
Cc1ccc(CNC(=O)CS(=O)Cc2nc(-c3cccs3)oc2C)cc1 (stereo not given) | -22 | 1.2 | 0.8 | 20 | 7
Cc1c(C(=O)N2CCCC2)sc(NC(=O)c2cccs2)c1C#N | 94* | 0.1 | 0.9 | 8 | -2
O=C(NCCCN1CCN(c2ccccc2F)CC1)C1CCN(S(=O)(=O)c2cccs2)CC1 | 8 | 0.9 | 0.9 | 6 | 5
Cc1c(C(=O)Nc2cccc(C(F)(F)F)c2)oc2ccc(S(=O)(=O)N3CCOCC3)cc12 | 15 | 0.9 | 1 | 4 | 0
Cc1cc(NC(=O)COc2ncnc3sc(C)c(C)c23)no1 | -7 | 1.1 | 1 | 2 | -4
CC(C)=CC(=O)OCC(=O)Nc1nc(C)c(Cl)cc1Cl | 42 | 0.6 | 0.2 | 83* | .
O=C(NCc1ccc2c(c1)OCO2)C1CC(=O)N(C2CCCCCC2)C1 (stereo not given) | 10 | 0.9 | 0.9 | 9 | .
CC(C)n1nnnc1SCC(=O)NCCc1ccccc1 | -1 | 1 | 0.6 | 40 | -5
CC(C)c1ccccc1-n1c(SCC(=O)N2CCN(c3ccccc3)CC2)nnc1-c1cccnc1 | 56* | 0.4 | 0.5 | 55* | 12
O=C(CSc1nnc(-c2c[nH]c3ccccc23)o1)N(Cc1ccccc1)c1ccc(F)cc1 | . | . | . | . | -2
O=C(CN1C(=O)c2ccccc2C1=O)Nc1ccccc1C(=O)NC1CCCCCC1 | . | . | . | . | -3
O=C(CSc1nc2ccccc2nc1SCC(=O)N1CCCCC1)N1CCCCC1 | 95* | 0 | 0.8 | 20 | 3
Cc1cc(=O)[nH]c(COc2ccccc2)n1 | -16 | 1.2 | 0.7 | 30 | -8
COc1ccc(C(=O)NCCc2cn3ccc(C)cc3n2)cc1 | 24 | 0.8 | 0.3 | 75* | -5
CN1CCN(C2=C(Cl)C(=O)N(CCc3ccccc3)C2=O)CC1 | 14 | 0.9 | 0.4 | 56* | 2
Cn1c(=O)c2[nH]c(CN(Cc3ccccc3)Cc3ccccc3)nc2n(C)c1=O | 81* | 0.2 | 0.9 | 6 | 0
COc1ccc(N(CC(=O)Nc2ccc(OC)c(Cl)c2)S(=O)(=O)c2c(C)noc2C)cc1 | 0 | 1 | 1 | 3 | 1
N#CC1=C(N)Oc2cc(N)ccc2C1c1ccc(F)cc1 (stereo not given) | 50* | 0.5 | 0.3 | 74* | 0
SMILES | CYP2C9 inhib | CYP2C9 act | CYP2C19 act | CYP2C19 inhib | EphB4 antag
COc1ccc2nc(NC(=O)C3CCN(S(=O)(=O)c4cccnc4)CC3)sc2c1 | 20 | 0.8 | 0.7 | 26 | 3
Cc1nc(CC(=O)c2ccc(O)cc2O)cs1 | 25 | 0.8 | 0.8 | 23 | -3
O=C(NCCc1c[nH]c2ccccc12)Nc1cccc2ccccc12 | -62 | 1.6 | 0.1 | 86* | -1
CCN1C(=O)N(CC)C2NC(=S)NC21 (stereo not given) | 0 | 1 | 0.8 | 20 | -2
CCCc1ncc(C(O)c2cccc3ccccc23)n1C (stereo not given) | 40 | 0.6 | 0.4 | 61* | 5
CCOC(=O)Cn1nc(-c2ccc(Cl)cc2)cc1N | 25 | 0.7 | 0.3 | 74* | -6
O=C(Cn1cc2c(n1)CCCC2)NCCc1ccccc1 | . | . | . | . | 2
C=CCn1c(COc2ccccc2)nnc1SCC(=O)C(C)(C)C | 44 | 0.6 | 0.4 | 65* | -4

Assay outcomes (PubChem BioAssay)
